# Reference: PubChem BioAssay (NCATS)
# Inconclusive results are not listed. A call without a number means that no potency is given here. A number with no mark means an inactive call. Calls of active or inactive are those of the source. Calls come from the whole dose curve; as a rule, active = well fitted inhibition curve with a large enough effect; inconclusive = small, poorly fitted or top-dose-only effect; inactive = flat fitted curve, though single readings scatter.
# Molecular target: Calcium and integrin-binding protein 1 (Homo sapiens) (UniProt Q99828)
# Assay: Primary qHTS for Identification of Calcium Integrin Binding Protein 1 (CIB1) Competitor (AID 1508620); note: top concentration of the series differs between compounds
# Settings: CIB1-GST / FITC-alphaIIb peptide fluorescence polarization; series mostly up to 57.7 µM
# In short: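 Fluorescence polarization competition: GST-tagged CIB1 (1 uM final) preincubated with compound 15 min at room temperature, then FITC-labelled alphaIIb peptide (100 nM final) added. After 15 min at room temperature, polarization read at Ex 480/Em 540.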
# Chain of Calcium and integrin-binding protein 1 (Homo sapiens) (Q99828 whole entry, looked up): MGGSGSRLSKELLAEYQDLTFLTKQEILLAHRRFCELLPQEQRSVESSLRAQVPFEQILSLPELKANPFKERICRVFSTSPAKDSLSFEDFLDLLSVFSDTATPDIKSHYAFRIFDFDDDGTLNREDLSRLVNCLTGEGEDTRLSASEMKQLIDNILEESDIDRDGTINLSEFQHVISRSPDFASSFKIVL
Compound,Potency,"activity change, negative = inhibition"
CC(C)CC(=O)O[C@@H]1OC=C(CO[C@@H]2O[C@H](CO[C@@H]3O[C@H](CO)[C@@H](O)[C@H](O)[C@H]3O)[C@@H](O)[C@H](O)[C@H]2O)[C@H]2C[C@H](O)[C@@H](CO)[C@@H]12,inactive,–
CC/C=C\C[C@H]1C(=O)C=C[C@@H]1CCCCCCCC(=O)O,inactive,–
CC1(C)CCC(C)(C)c2cc([C@@H](O)C(=O)Nc3ccc(C(=O)O)cc3F)ccc21,inactive,–
CC1(C)CCC[C@@]2(C)[C@H]1[C@H](O)C=C1COC(=O)[C@@]12O,inactive,–
CCC(=O)NS(=O)(=O)c1ccc(-c2c(-c3ccccc3)noc2C)cc1,inactive,–
COc1cc(/C=C/C(=O)O[C@H]2[C@H](OC(=O)/C=C/c3cc(OC)c(O)c(OC)c3)O[C@H](CO[C@@H]3O[C@H](CO)[C@@H](O)[C@H](O)[C@H]3O)[C@@H](O)[C@@H]2O)ccc1O,inactive,–
N[C@@H](CC(=O)N1CCn2c(nnc2C(F)(F)F)C1)Cc1[nH]nc2c(F)c(F)ccc12,inactive,–
Cc1nnc(C(C)C)n1C1CC2CCC(C1)N2CC[C@H](NC(=O)C1CCC(F)(F)CC1)c1ccccc1 (stereo not given in full),inactive,–
C/C(=C\CCC(C)(O)c1ccc(C)cc1)C(=O)O (stereo not given),inactive,–
Cc1ccc2c(c1)C=Cc1cc(C)ccc1C2c1cn(Cc2ccc(C(=O)Nc3nn[nH]n3)o2)c(=O)[nH]c1=S,inactive,–
C[C@@H]1CC[C@]2(C(=O)O)CC[C@]3(C)C(=CCC4[C@]5(C)C(CC[C@]43C)C(C)(C)[C@@H](O)[C@H](O)[C@@H]5O)C2[C@]1(C)O (stereo not given in full),inactive,–
C/C=C/C1=CC2=CC(=O)C(C)(O)C(OC(=O)c3c(C)cc(O)cc3O)C2CO1 (stereo not given),inactive,–
C=C1CCC2C(C)(COC3OC(COC(=O)CC(=O)O)C(O)C(O)C3O)CCCC2(C)C1CCC1=CCOC1=O (stereo not given),inactive,–
CC(=O)N1CCN(NC(=O)c2ccc(F)cc2)CC1,inactive,–
Cc1nn(C)c2c1C(c1ccc(C(F)(F)F)cc1)C(C#N)=C(N)O2 (stereo not given),inactive,–
CC(C)(C)NCC(O)COc1cccc2c1CCCC2=O (stereo not given),inactive,–
CC1(C)CC[C@]2(C(=O)O)CC[C@]3(C)C(=CCC4[C@@]5(C)CC[C@H](O[C@@H]6O[C@H](C(=O)O)[C@@H](O)[C@H](O)[C@H]6O)C(C)(CO)C5CC[C@]43C)C2C1 (stereo not given in full),inactive,–
COc1cc([C@@H]2Oc3c(OC)cc(CCCO)cc3[C@@H]2CO[C@@H]2O[C@H](CO)[C@@H](O)[C@H](O)[C@H]2O)ccc1O,inactive,–
C=C[C@H]1[C@H](O[C@@H]2O[C@H](CO)[C@@H](O)[C@H](O)[C@H]2O)OC=C2C(=O)OCC[C@]21O,inactive,–
COC(=O)C1=CO[C@@H](O[C@@H]2O[C@H](CO[C@@H]3O[C@H](COC(=O)/C=C/c4ccc(O)cc4)[C@@H](O)[C@H](O)[C@H]3O)[C@@H](O)[C@H](O)[C@H]2O)[C@@H]2C(CO)=CC[C@H]12,inactive,–

Compound,Potency,"activity change, negative = inhibition"
CC1(C)CC[C@]2(C(=O)O)CC[C@]3(C)C(=CCC4[C@@]5(C)CCC(O[C@@H]6OC[C@H](O)[C@H](O)[C@H]6O[C@@H]6O[C@H](CO)[C@@H](O)[C@H](O)[C@H]6O)[C@@](C)(CO)C5CC[C@]43C)[C@@H]2C1 (stereo not given in full),inactive,–
NC1CCC(N[C@@H]2C[C@H]2c2ccccc2)CC1 (stereo not given in full),inactive,–
COC1(CC(C)C)NC(=O)C(O)(Cc2ccccc2)NC1=O (stereo not given),inactive,–
C=C1CC[C@H]2[C@@](C)(CCC(O)[C@@]2(C)CO)[C@@H]1C/C=C(/C(=O)O)C(O)CO (stereo not given in full),inactive,–
COC1CC(OC2CCC3(C)C(=CCC4C3CCC3(C)C(C(C)O)CCC43O)C2)OC(C)C1OC1OC(C)C(OC2OC(COC3OC(COC4OC(CO)C(O)C(O)C4O)C(O)C(O)C3O)C(O)C(O)C2O)C(OC)C1O (stereo not given),inactive,–
CC1(C)C[C@H]2C3=CCC4[C@@]5(C)CC[C@H](O[C@H]6O[C@H](C(=O)O)[C@@H](O)[C@H](O)[C@H]6O[C@H]6O[C@H](CO)[C@@H](O)[C@H](O)[C@H]6O[C@@H]6O[C@H](CO)[C@@H](O)[C@H](O)[C@H]6O)[C@](C)(CO)C5CC[C@@]4(C)[C@]3(C)CC[C@@]2(C)[C@H](O[C@@H]2OC[C@H](O)[C@H](OC3O[C@H](CO)[C@@H](O)[C@H](O)[C@H]3O)[C@H]2O)[C@@H]1O (stereo not given in full),–,-7.85% [at 12.4 µM]
Clc1ccc(CN[C@H]2CCN(c3ncc(Br)cn3)C2)c(Cl)c1,inactive,–
CC(=O)c1c(C)cc(O)cc1O[C@@H]1O[C@H](CO)[C@@H](O)[C@H](O)[C@H]1O,inactive,–
COC1C=C([C@@H]2CC=C3[C@@]4(C)C(CC[C@]32C)[C@@]2(C)C=CC(=O)C(C)(C)C2C[C@H]4OC(C)=O)C(=O)O1 (stereo not given in full),inactive,–
CNC(=O)c1ccc2cc([C@@]3(O)CCn4cncc43)ccc2c1,inactive,–
C=C1CC[C@H]2[C@@H](/C=C(\C)C(=O)[C@@]3(OC(C)=O)C[C@H](C)[C@H](OC(C)=O)[C@@H]3[C@H]1OC(C)=O)C2(C)C,inactive,–
CC(C)=CCC[C@](C)(O[C@@H]1O[C@H](CO[C@@H]2OC[C@@H](O)[C@H](O)[C@H]2O)[C@@H](O)[C@H](O)[C@H]1O)[C@H]1CC[C@]2(C)[C@@H]1[C@H](O)C[C@@H]1[C@@]3(C)CC[C@H](O[C@@H]4O[C@H](CO)[C@@H](O)[C@H](O)[C@H]4O[C@@H]4O[C@H](CO)[C@@H](O)[C@H](O)[C@H]4O)C(C)(C)[C@@H]3CC[C@]12C,inactive,–
CC(NCc1ccc(OCc2cccc(F)c2)cc1)C(N)=O (stereo not given),inactive,–
CCC(NC(=O)CC(NC(=O)C(CO)NC(=O)C(CC)NC(=O)c1ccc[nH]1)c1ccccc1)C(=O)O (stereo not given),inactive,–
O=S(=O)(Nc1ccc(C(O)(C(F)(F)F)C(F)(F)F)cc1)c1cccs1,inactive,–
C=C1CCC2C(C)(CO[C@@H]3O[C@H](CO)[C@@H](O)[C@H](O)[C@H]3O)C(O)CCC2(C)C1C(=O)CC1=CCOC1=O (stereo not given in full),inactive,–
CCOc1ccc(C(Nc2ccccn2)c2ccc3ccc(C)nc3c2O)cc1C (stereo not given),inactive,–
CN(NC(=O)CC(=O)NN(C)C(=S)c1ccccc1)C(=S)c1ccccc1,inactive,–
CN(C)c1cccc(-c2c3c(=O)n(-c4ccccc4Cl)[nH]c3cc(=O)n2C)c1,inactive,–
OC[C@H]1O[C@@H](Oc2ccc3c(c2)OC[C@H]2c4cc5c(cc4O[C@@H]32)OCO5)[C@H](O)[C@@H](O)[C@@H]1O,inactive,–
